Source: PubChem BioAssay (National Center for Advancing Translational Sciences (NCATS))
Sampled rows, rich in hits. Any-hit rate of the full collection: about 2.5%.
Cruzain inh Det: qHTS Assay for Promiscuous and Specific Inhibitors of Cruzain (with detergent). purified cruzain, Z-FR-AMC fluorescence, 0.01% Triton. Potency, µM, without a hit: max response, negative = inhibition, actives largely listed as inhibitors. 0.43% of 200,000 active;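 also: plate controls were neutral wells for no effect and buffer without enzyme for full effect; nearly all actives have a fitted effect of over 40% in size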
Target sequence (P25779 123-467 limits assumed): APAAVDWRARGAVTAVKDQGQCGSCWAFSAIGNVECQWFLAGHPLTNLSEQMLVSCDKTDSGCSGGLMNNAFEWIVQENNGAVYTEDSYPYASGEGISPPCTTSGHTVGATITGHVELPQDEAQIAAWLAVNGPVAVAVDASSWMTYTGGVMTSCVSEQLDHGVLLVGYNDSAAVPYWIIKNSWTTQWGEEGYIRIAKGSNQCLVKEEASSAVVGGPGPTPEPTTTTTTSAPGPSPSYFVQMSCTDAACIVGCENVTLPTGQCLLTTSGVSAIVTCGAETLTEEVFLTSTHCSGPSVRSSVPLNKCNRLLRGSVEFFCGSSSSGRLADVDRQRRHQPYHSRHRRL
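Purified cruzain (1.5 nM final) was preincubated with compounds for 15 min at room temperature in 100 mM sodium acetate pH 5.5, 5 mM DTT, 0.01% Triton X-100. Reaction started with 2 uM Z-FR-AMC; AMC fluorescence change over 60 s gave activity.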
Cruzain noTriton: qHTS Assay for Promiscuous and Specific Inhibitors of Cruzain (without detergent); Cruzipain (Trypanosoma cruzi), P25779; purified cruzain, Z-FR-AMC fluorescence, no detergent; Potency, µM, inactives show max response, negative = inhibition, actives largely listed as inhibitors; 2.3% of 200,000 active; AID 1476, 2009;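 also: plate controls were enzyme without inhibitor for no effect and buffer without enzyme for full effect; nearly all actives have a fitted effect of over 40% in size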
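Purified cruzain at 1.5 nM, pre-incubated 15 min with compound at room temperature in 100 mM sodium acetate pH 5.5, 5 mM DTT, 0.00005% Triton X-100. Reaction started with 2 uM Z-FR-AMC; AMC fluorescence increase over 60 s gives rate.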
* hit, by the source's call; u = inconclusive. Calls follow the shape of the dose curve; as a rule, active = well fitted curve in the direction sought with a large enough effect; inconclusive = small, poorly fitted or top-dose-only effect, or another doubt; inactive = no such curve, though single readings can be large; an effect the other way counts as inactive or inconclusive. Potency is read from the fitted curve at half-maximal effect.

SMILES | Cruzain inh Det | Cruzain noTriton
Cc1ccc(-c2nnc3ccccc3c2C(=O)Nc2ccccc2F)cc1 | 0% | 25µM*
CCOc1cc(C2Sc3ccccc3NC3=C2C(=O)c2ccccc23)ccc1O (stereo not drawn) | -6% | -5%
O=C1NC(=O)c2cc(Nc3ccc(F)cc3)c(Nc3ccc(F)cc3)cc21 | -1% | -9%
CCOc1cc(/C=N/N=C(\N)c2nonc2N)cc(Br)c1OCc1cccc2ccccc12 | 4% | 6.3µM*
N#Cc1c(NC(=O)Cn2nc(C(F)(F)F)c3c2CCCC3)sc2c1CCC2 | 8% | 7.9µM*
COC(=O)c1ccccc1NC(=O)Cc1noc2ccc(C)cc12 | -4% | 2%
COc1ccc(C2Nc3ccccc3C(=O)N2Cc2ccco2)cc1COc1ccc(F)cc1 (stereo not drawn) | -9% | 25µM*
CC1CC1C(=O)OCc1cc(=O)n2cc(Br)ccc2n1 (stereo not drawn) | 1% | -3%
c1ccc2c(c1)[nH]c1c(NCC3CCCO3)ncnc12 (stereo not drawn) | -30% | 25µM*
Cc1ccc(NC(=S)c2nc3ccccc3[nH]2)c(C)c1 | -8% | -24%
O=[N+]([O-])c1ccc(C2Nc3cccc4cccc(c34)N2)cc1 | -1% | u
CC(/C=N/NC(=O)Cc1cccs1)=C\c1ccccc1 | -5% | -9%
O=C(O)C1CC2(C1)CC(C(=O)O)C2 (stereo not drawn) | 0% | 4%
Cc1ccc(OCCCCn2c(CCNC(=O)C(C)(C)C)nc3ccccc32)cc1 | -2% | u
COc1cc(OC)c(NC(=O)c2csc3c2CCC(C)C3)cc1Cl (stereo not drawn) | -2% | 22%
COc1ccc(-c2oc3ncn4nc(COc5ccccc5)nc4c3c2-c2ccc(OC)cc2)cc1 | -10% | 4µM*
C(=C\c1ccccc1)/C=N/Nc1nc2ccccc2s1 | -9% | u
COC(=O)/C=C1/SC(=NC(=O)c2ccccc2)NC1=O | -22% | 1%
CCOc1ccc(Nc2c(S(=O)(=O)c3ccc(Cl)cc3)cnc3ccc(OC)cc23)cc1 | -4% | -19%
Cc1cn2c(=O)cc(COc3cccc(NC(=O)c4ccccc4Cl)c3)nc2s1 | 0% | 22%
Brc1cccc(-c2nnc(-c3ccccc3)o2)c1 | 0% | -14%
Ic1ccc2c(c1)N(c1ccccc1)c1cc(Nc3ccc4nc5ccc(I)cc5[n+](-c5ccccc5)c4c3)ccc1N2 | -2% | 3.2µM*
O=[N+]([O-])c1cccc2ccc(/C=C/c3ccc(C(F)(F)F)cc3)nc12 | -10% | -4%
COc1cccc(NC(=O)c2nnn(Cc3ccc(OC)c(Br)c3)c2N)c1 | -2% | -5%
COC(=O)c1c(NC(=O)C2c3ccccc3Oc3ccccc32)sc2c1CCC(C)C2 (stereo not drawn) | -3% | -23%
SMILES | Cruzain inh Det | Cruzain noTriton
Cc1cc(-c2nnc(SCC(=O)c3ccc(Cl)cc3)o2)no1 | -4% | 25µM*
CSc1cccc(-c2nnc(NC(=O)c3ccc4c(c3)OCCO4)o2)c1 | 3% | -2%
O=c1c2c3c(sc2n(CCN2CCCC2)c(=O)n1Cc1ccco1)CCCCC3 | 5% | u
COc1ccc(C2NC(=O)c3sc(=S)n(-c4ccccc4)c3N2)cc1 (stereo not drawn) | 0% | 25µM*
COc1ccccc1-c1cc(-c2ccc(C)cc2)nc(SCc2nnc(-c3ccccc3)o2)c1C#N | 0% | 4µM*
CC(=C/c1ccccc1)/C=N/Nc1nc(N2CCCCC2)nc(N2CCCCC2)n1 | -4% | -10%
COc1cc(/C=C/C(=O)c2ccc(NS(=O)(=O)c3ccc(C)cc3)cc2)cc(OC)c1O | -6% | u
CC1CCC/C(=N\NC(=S)NCc2ccccc2)C1 (stereo not drawn) | -1% | -2%
O=[N+]([O-])c1ccc(Nc2nc3ccccc3s2)cc1 | 3.5µM* | 4µM*
CCOC(=O)c1c(-c2ccc(C)o2)csc1NC(=S)NC(=O)c1ccccc1Br | -3% | 32µM*
Cc1ccc(-c2nnc(Nc3cccc(Br)c3)c3ccccc23)cc1S(=O)(=O)N1CCN(C)CC1 | 1% | -4%
CCn1c(C(=O)NCc2cc(Br)ccc2OC)cc2oc3ccccc3c21 | -5% | 32µM*
CCc1ccc(NC(=O)C(C)Oc2nnc(-c3cccs3)c(-c3cccs3)n2)cc1 (stereo not drawn) | 3% | 20µM*
Cn1c(O)c(C2=c3ccccc3=NC2=O)sc1=Nc1ccc(Cl)cc1 | -10% | 25µM*
COc1cc(OC)cc(C(=O)NCC(=O)OCC(=O)NC(C)(C)C)c1 | -1% | 2%
CC(=O)Nc1c(C)nn(-c2ccccc2)c1N1CCC(C(=O)NCc2ccccc2Cl)CC1 | 28µM* | 15%
CCOc1ccccc1CNC(=O)CCn1c(=O)c2cccn2c2ccc(F)cc21 | -4% | -1%
COc1ccc(C2C(C#N)=C(N)Nc3nc4ccccc4n32)cc1 (stereo not drawn) | 1% | u
